# Tests used:
# Assay in all cases: DAPPL (digital affinity profiling via proximity ligation, sequencing); 10 mM Tris-HCl pH 7.5, 50 mM NaCl, 1 mM DTT, 4% glycerol, room temperature, 30 min; GST-TFs on glutathione beads, 16-mer random dsDNA library, 0.1% formaldehyde crosslink after washing; high values mean tight binding
# [1] = molecular target: T1, FLI1 (Homo sapiens, UniProt Q01543 1-452); settings: protein: recombinant; tags: N-terminal GST; dsDNA, one strand shown
# T1 sequence: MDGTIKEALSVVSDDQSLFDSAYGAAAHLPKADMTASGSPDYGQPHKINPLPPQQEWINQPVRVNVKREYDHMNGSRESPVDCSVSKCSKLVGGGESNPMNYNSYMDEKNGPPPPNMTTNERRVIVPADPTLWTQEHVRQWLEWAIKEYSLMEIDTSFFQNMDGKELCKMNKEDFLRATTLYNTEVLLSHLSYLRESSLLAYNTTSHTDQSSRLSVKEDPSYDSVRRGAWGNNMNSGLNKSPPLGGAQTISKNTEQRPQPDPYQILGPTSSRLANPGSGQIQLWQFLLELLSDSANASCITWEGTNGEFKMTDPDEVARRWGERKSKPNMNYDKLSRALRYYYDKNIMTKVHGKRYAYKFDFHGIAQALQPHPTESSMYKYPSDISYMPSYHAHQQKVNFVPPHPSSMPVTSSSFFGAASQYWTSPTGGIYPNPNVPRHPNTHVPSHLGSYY
# In short: (§1)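 Human transcription factors were made in yeast as GST fusions, captured on glutathione beads and barcoded with DNA. With a tag-only sample included, the pool was incubated with 200 nmole of a random double-stranded 16-mer DNA library in Tris/NaCl/DTT/glycerol buffer at room temperature for 30 min, then crosslinked with 0.1% formaldehyde after washing, ligated by proximity, amplified and sequenced. For binding signal, each hexamer's read frequency for a factor is divided by its frequency for the tag-only sample.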
# [2] = molecular target: T2, ELK1 (Homo sapiens, UniProt P19419 1-428); settings: protein: recombinant; tags: N-terminal GST; dsDNA, one strand shown
# T2 sequence: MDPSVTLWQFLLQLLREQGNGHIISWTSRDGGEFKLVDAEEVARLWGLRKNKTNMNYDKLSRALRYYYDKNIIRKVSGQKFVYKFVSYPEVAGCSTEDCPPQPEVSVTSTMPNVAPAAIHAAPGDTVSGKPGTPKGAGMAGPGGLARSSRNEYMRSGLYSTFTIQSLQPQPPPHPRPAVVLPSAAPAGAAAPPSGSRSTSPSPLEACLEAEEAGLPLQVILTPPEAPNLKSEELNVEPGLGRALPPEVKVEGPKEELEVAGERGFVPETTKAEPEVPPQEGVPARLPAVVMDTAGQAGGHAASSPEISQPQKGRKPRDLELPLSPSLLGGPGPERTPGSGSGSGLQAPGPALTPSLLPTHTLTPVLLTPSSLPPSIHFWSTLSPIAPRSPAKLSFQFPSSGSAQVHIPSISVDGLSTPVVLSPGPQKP
# In short: as §1
# [3] = molecular target: T3, GABPA (Homo sapiens, UniProt Q06546 1-454); settings: protein: recombinant; tags: N-terminal GST; dsDNA, one strand shown
# T3 sequence: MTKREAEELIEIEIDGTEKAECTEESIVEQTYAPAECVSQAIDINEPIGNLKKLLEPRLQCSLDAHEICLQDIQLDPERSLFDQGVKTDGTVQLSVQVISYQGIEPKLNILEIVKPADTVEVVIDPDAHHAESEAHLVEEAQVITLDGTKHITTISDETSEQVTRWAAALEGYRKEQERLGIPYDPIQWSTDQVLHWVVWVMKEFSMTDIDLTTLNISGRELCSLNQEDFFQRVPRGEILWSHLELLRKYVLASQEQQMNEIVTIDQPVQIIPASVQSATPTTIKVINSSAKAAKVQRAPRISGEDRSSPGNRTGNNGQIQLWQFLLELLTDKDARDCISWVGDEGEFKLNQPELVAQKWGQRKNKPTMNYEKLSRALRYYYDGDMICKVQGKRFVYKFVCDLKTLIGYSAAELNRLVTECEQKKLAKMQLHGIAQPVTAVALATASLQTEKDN
# In short: as §1
# [4] = molecular target: T4, ERG (Homo sapiens, UniProt P11308 1-479); settings: protein: recombinant; tags: N-terminal GST; dsDNA, one strand shown
# T4 sequence: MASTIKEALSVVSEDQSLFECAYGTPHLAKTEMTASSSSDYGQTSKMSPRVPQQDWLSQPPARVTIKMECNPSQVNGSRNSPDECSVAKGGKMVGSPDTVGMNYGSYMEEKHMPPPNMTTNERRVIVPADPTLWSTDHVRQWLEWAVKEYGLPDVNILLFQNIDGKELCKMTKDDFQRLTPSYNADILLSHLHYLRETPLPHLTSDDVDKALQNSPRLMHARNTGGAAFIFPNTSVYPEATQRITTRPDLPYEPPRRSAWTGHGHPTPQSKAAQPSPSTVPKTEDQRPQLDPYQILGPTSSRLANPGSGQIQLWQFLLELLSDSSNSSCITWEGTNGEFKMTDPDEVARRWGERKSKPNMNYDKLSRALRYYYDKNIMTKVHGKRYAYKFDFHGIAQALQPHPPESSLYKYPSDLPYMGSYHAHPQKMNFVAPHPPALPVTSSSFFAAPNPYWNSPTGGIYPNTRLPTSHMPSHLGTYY
# In short: as §1
# [5] = molecular target: ELF1 (Homo sapiens, UniProt P32519 1-619); settings: protein: recombinant; tags: N-terminal GST; dsDNA, one strand shown
# ELF1, sequence (P32519 whole entry): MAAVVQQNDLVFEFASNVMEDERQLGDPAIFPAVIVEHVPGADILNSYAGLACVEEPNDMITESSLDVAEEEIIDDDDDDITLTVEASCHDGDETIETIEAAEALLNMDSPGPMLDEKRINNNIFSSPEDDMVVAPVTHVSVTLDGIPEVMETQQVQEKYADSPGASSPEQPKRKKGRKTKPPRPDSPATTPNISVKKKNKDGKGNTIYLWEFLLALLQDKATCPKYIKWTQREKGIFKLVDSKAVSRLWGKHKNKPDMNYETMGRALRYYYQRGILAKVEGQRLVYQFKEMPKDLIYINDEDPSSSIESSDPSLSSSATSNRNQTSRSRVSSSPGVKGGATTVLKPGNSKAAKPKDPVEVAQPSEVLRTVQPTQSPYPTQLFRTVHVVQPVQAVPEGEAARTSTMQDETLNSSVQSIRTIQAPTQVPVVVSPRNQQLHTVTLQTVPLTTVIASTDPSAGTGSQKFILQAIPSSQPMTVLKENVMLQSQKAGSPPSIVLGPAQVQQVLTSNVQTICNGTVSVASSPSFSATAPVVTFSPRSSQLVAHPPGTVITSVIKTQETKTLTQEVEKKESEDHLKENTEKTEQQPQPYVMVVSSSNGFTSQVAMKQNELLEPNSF
# In short: as §1
# [6] = molecular target: T5, EHF (Homo sapiens, UniProt Q9NZC4 1-300); settings: protein: recombinant; tags: N-terminal GST; dsDNA, one strand shown
# T5 sequence: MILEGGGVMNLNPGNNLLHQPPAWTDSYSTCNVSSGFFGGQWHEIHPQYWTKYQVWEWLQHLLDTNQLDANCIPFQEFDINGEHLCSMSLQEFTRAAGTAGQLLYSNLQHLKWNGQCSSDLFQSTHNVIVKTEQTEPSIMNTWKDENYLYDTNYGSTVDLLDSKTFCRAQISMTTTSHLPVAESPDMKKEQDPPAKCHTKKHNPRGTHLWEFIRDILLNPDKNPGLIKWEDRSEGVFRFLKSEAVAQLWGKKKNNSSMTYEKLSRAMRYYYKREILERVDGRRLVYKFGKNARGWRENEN
# In short: as §1
# [7] = molecular target: SPI1 (Homo sapiens, UniProt P17947 1-270); settings: protein: recombinant; tags: N-terminal GST; dsDNA, one strand shown
# In short: as §1
# [8] = molecular target: SPIB (Homo sapiens, UniProt Q01892 1-262); settings: protein: recombinant; tags: N-terminal GST; dsDNA, one strand shown
# SPIB, sequence (Q01892 whole entry): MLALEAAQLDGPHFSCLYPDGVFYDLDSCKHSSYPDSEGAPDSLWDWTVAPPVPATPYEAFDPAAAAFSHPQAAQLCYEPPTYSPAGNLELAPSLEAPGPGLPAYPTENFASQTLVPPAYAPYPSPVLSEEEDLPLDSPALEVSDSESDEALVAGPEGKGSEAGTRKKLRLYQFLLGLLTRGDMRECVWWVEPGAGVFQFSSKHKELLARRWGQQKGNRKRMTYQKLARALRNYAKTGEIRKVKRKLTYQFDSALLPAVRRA
# In short: as §1
# [9] = molecular target: T6, ELK3 (Homo sapiens, UniProt P41970 1-407); settings: protein: recombinant; tags: N-terminal GST; dsDNA, one strand shown
# T6 sequence: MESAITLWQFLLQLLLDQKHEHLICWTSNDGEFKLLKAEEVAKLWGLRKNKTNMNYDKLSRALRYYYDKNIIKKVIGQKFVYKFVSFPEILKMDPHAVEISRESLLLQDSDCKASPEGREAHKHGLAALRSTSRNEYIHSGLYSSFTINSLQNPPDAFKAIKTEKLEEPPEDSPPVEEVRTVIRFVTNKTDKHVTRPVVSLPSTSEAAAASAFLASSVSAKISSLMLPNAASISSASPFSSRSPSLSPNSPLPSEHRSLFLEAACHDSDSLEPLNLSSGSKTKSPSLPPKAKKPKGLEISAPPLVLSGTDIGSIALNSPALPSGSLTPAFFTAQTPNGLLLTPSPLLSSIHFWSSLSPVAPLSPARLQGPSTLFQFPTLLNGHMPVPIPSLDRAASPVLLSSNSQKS
# In short: as §1
# [10] = molecular target: T7, FEV (Homo sapiens, UniProt Q99581 1-238); settings: protein: recombinant; tags: N-terminal GST; dsDNA, one strand shown
# T7 sequence: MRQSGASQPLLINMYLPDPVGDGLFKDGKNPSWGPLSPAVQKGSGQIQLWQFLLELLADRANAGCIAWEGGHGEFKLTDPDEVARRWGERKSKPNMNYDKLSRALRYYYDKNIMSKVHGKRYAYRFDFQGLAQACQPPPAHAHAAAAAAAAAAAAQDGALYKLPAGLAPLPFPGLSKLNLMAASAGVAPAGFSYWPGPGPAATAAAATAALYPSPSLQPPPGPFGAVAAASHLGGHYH
# In short: as §1
# [11] = molecular target: ETV5 (Homo sapiens, UniProt P41161 1-510); settings: protein: recombinant; tags: N-terminal GST; dsDNA, one strand shown
# ETV5, sequence (P41161 whole entry): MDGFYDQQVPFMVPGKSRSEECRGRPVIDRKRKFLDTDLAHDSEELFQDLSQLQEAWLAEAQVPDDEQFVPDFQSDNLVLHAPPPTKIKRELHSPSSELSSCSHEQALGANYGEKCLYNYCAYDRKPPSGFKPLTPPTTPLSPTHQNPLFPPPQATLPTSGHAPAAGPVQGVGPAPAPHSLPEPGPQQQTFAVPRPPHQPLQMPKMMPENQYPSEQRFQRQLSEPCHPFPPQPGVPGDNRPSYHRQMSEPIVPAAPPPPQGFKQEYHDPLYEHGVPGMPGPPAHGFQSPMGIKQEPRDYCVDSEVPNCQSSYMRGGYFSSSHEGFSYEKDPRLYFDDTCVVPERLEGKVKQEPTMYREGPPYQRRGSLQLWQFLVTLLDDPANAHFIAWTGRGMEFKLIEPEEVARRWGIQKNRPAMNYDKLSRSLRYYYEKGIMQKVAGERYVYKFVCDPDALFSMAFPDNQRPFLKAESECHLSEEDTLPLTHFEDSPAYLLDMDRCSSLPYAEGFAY
# In short: as §1
# [12] = molecular target: HSF1 (Homo sapiens, UniProt Q00613 1-529); settings: protein: recombinant; tags: N-terminal GST; chain copies: 3; dsDNA, one strand shown
# HSF1, sequence (Q00613 whole entry): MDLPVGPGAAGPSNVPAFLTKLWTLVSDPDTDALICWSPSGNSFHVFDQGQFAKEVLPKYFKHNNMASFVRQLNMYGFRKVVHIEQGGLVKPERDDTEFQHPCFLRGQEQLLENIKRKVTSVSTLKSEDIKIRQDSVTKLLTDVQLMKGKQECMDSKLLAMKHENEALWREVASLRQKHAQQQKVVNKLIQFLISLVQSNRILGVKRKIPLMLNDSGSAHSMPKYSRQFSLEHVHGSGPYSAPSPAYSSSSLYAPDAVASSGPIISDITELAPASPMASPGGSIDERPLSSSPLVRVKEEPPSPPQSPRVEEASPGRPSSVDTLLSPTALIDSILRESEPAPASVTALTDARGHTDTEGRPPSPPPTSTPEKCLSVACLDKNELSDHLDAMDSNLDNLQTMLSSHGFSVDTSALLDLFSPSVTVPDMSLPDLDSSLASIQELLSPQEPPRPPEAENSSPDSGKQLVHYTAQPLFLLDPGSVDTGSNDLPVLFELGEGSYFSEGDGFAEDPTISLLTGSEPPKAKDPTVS
# In short: as §1
# [13] = molecular target: T8, SPIC (Homo sapiens, UniProt Q8N5J4 1-248); settings: protein: recombinant; tags: N-terminal GST; dsDNA, one strand shown
# T8 sequence: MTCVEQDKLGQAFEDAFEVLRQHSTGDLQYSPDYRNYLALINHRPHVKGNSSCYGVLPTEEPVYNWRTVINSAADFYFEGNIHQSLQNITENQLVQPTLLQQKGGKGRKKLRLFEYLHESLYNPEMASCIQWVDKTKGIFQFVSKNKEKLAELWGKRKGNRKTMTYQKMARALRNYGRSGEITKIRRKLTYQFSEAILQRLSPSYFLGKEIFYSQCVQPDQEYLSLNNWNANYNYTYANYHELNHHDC
# In short: as §1
# [14] = molecular target: ELF4 (Homo sapiens, UniProt Q99607 1-663); settings: protein: recombinant; tags: N-terminal GST; dsDNA, one strand shown
# ELF4, sequence (Q99607 whole entry): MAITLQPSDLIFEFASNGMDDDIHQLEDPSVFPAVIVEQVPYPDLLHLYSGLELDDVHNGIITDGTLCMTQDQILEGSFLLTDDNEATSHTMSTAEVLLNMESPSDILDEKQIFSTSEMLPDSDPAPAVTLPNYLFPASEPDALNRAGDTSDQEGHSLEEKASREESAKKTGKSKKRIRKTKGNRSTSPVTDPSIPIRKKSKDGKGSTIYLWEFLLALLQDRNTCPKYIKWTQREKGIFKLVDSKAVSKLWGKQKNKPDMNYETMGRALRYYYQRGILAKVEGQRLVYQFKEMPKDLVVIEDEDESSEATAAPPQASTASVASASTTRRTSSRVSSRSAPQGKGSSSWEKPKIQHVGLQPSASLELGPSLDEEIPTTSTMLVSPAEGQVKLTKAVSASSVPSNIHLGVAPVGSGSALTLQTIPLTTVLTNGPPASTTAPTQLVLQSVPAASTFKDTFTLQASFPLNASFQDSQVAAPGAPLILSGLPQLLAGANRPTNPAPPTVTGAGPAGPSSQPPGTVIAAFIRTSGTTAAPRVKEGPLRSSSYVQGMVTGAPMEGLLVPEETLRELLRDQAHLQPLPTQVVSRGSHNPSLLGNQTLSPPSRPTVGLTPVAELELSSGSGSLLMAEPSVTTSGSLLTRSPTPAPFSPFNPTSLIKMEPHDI
# In short: as §1
# [15] = molecular target: T9, ELK4 (Homo sapiens, UniProt P28324-2 1-405); settings: protein: recombinant; tags: N-terminal GST; dsDNA, one strand shown
# T9 sequence: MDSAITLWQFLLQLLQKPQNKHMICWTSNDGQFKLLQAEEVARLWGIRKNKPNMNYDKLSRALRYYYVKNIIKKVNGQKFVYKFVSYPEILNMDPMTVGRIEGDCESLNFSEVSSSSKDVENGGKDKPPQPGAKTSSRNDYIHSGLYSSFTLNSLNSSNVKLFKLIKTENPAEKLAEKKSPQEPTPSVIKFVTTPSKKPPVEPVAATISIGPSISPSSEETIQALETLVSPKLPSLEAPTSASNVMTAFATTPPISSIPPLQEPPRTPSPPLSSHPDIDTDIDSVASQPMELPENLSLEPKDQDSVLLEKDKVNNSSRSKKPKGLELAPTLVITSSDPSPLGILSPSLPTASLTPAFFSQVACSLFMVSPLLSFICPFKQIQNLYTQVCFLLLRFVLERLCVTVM
# In short: as §1
# [16] = molecular target: T10, ETV2 (Homo sapiens, UniProt O00321 1-342); settings: protein: recombinant; tags: N-terminal GST; dsDNA, one strand shown
# T10 sequence: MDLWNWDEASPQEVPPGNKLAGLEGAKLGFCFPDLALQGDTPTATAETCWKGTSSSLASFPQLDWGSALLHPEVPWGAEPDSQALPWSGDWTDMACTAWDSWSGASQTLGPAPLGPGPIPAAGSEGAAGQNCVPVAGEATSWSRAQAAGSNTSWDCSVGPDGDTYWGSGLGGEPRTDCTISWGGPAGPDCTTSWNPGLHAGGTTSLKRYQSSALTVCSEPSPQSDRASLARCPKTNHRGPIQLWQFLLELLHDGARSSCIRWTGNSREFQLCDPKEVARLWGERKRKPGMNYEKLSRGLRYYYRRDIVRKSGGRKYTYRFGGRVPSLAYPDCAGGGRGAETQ
# In short: as §1
# [17] = molecular target: T11, ELF3 (Homo sapiens, UniProt P78545 1-371); settings: protein: recombinant; tags: N-terminal GST; dsDNA, one strand shown
# T11 sequence: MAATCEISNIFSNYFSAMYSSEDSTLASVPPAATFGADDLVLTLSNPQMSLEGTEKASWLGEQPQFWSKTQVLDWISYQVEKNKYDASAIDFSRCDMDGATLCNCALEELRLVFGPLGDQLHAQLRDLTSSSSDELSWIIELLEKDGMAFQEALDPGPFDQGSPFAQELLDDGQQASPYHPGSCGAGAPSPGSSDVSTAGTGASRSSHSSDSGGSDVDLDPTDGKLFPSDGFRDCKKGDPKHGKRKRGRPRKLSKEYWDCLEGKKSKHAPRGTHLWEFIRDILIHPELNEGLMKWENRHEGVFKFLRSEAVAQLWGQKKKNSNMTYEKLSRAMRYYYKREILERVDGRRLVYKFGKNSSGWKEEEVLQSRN
# In short: as §1
# [18] = molecular target: CRX (Homo sapiens, UniProt O43186 1-299); settings: protein: recombinant; tags: N-terminal GST; dsDNA, one strand shown
# CRX, sequence (O43186 whole entry): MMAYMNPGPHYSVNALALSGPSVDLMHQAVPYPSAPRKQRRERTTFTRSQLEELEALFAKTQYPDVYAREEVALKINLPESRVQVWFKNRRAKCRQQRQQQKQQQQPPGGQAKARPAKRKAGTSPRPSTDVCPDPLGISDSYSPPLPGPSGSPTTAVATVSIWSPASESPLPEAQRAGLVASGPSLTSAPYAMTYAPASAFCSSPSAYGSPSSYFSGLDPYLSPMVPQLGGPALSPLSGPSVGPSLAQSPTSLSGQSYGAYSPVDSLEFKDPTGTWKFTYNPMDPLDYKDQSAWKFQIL
# In short: as §1
# [19] = molecular target: ETV1 (Homo sapiens, UniProt P50549 1-477); settings: protein: recombinant; tags: N-terminal GST; dsDNA, one strand shown
# ETV1, sequence (P50549 whole entry): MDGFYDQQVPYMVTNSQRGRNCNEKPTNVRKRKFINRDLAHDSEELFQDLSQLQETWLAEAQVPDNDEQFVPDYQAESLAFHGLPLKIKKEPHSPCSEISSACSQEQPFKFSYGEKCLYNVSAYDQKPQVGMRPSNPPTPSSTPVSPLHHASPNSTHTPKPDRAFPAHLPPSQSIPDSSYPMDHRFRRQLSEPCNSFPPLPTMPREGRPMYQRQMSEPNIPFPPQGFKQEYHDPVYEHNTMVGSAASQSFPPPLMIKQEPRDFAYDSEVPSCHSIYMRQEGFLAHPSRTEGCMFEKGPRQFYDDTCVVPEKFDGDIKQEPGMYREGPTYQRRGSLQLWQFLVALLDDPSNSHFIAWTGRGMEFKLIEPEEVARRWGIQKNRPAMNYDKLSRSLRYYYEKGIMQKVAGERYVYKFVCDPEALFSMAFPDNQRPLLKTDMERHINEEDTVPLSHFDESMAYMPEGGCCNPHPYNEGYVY
# In short: as §1
sequence,measurement,setting,value
CTCTGG,binding signal,[1],"1.31 fold enrichment (6-mer frequency, TF over GST control)"
same,binding signal,[2],"1.5 fold enrichment (6-mer frequency, TF over GST control)"
same,binding signal,[3],"1.3 fold enrichment (6-mer frequency, TF over GST control)"
same,binding signal,[4],"1.28 fold enrichment (6-mer frequency, TF over GST control)"
same,binding signal,[5],"1.34 fold enrichment (6-mer frequency, TF over GST control)"
same,binding signal,[6],"1.35 fold enrichment (6-mer frequency, TF over GST control)"
same,binding signal,[7],"1.4 fold enrichment (6-mer frequency, TF over GST control)"
same,binding signal,[8],"1.12 fold enrichment (6-mer frequency, TF over GST control)"
same,binding signal,[9],"1.48 fold enrichment (6-mer frequency, TF over GST control)"
same,binding signal,[10],"1.33 fold enrichment (6-mer frequency, TF over GST control)"
same,binding signal,[11],"1.32 fold enrichment (6-mer frequency, TF over GST control)"
same,binding signal,[12],"1.81 fold enrichment (6-mer frequency, TF over GST control)"
same,binding signal,[13],"1.25 fold enrichment (6-mer frequency, TF over GST control)"
same,binding signal,[14],"1.36 fold enrichment (6-mer frequency, TF over GST control)"
same,binding signal,[15],"1.23 fold enrichment (6-mer frequency, TF over GST control)"
same,binding signal,[16],"1.09 fold enrichment (6-mer frequency, TF over GST control)"
same,binding signal,[17],"1.37 fold enrichment (6-mer frequency, TF over GST control)"
same,binding signal,[18],"1.35 fold enrichment (6-mer frequency, TF over GST control)"
same,binding signal,[19],"1.22 fold enrichment (6-mer frequency, TF over GST control)"
